Assay outcomes: PubChem BioAssay, National Center for Advancing Translational Sciences (NCATS)
DT40 TDP1 CPT = DT40-hTDP1 cell growth loss with CPT | chicken DT40 Tdp1-/-;hTDP1 cells + 20 nM CPT, ATP luminescence, 48 h | Potency, µM (series often up to 46.2 µM), most hits filed as inhibitors | 420,000 compounds, 12% hits | AID 686979; also: nearly all actives have a fitted effect of over 55% in size
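Chicken DT40 Tdp1-/- cells complemented with human TDP1, 400 cells/well, exposed to compounds plus 20 nM camptothecin for at least 48 h at 37 C; viability read as ATP content by CellTiter-Glo luminescence.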
HT1080NT lethal = kills 2HG-producing HT-1080-NT fibrosarcoma cells; HT-1080-NT fibrosarcoma viability, CellTiter-Glo ATP luminescence, 48 h; Potency, µM (doses to about 46.1 µM), hits mostly cytotoxic; 360,000 compounds, 1.6% hits; AID 686970;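 also: NT is the 2HG producing partner of a matched IDH1 knockdown line; nearly all actives have a fitted effect of over 55% in size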
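Fibrosarcoma NT cells, 750 per well in 5% FBS RPMI, were exposed to compound for 48 hours. Viability: CellTiter-Glo luminescence.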
HT1080 IDH1KD tx = toxicity to HT-1080 IDH1 knockdown cells (counter line); HT-1080 IDH1 knockdown viability, ATP luminescence, 48 h; 360,000 compounds, 2% hits; Potency, µM (doses to about 46.1 µM), usual class: cytotoxic
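HT-1080-IDH1KD cells (IDH1 knocked down), 750/well in RPMI with 5% FBS, treated with compound 48 h at 37 degrees C. Viability by CellTiter-Glo luminescence, normalised to DMSO and no-cell wells; concentration-response curves classed.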
KB-V1 cytotox = kills drug-selected multidrug resistant KB-V1 cells | KB-V1 MDR cells viability, CellTiter-Glo, 72 h | Potency, µM (doses to about 46.1 µM), most hits filed as cytotoxic | 400,000 compounds, 3.4% hits | AID 1347076; also: nearly all actives have a fitted effect of over 60% in size
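In this primary screen, KB-V1 cells overexpressing P-gp are incubated with library compounds (lowest to highest concentration) for 72 h at 37 degrees C before a luminescent ATP viability read.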
KB-3-1 tox = KB-3-1 parental cell cytotoxicity. KB-3-1 viability, CellTiter-Glo ATP luminescence, 72 h. Potency, µM (doses to about 46.1 µM), most hits filed as cytotoxic. 400,000 compounds, 1.4% hits. AID 1347075; also: nearly all actives have a fitted effect of over 60% in size
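Viability of parental KB-3-1 cells, measured by CellTiter-Glo luminescence, followed a 72 h incubation at 37 °C with pinned compounds in phenol-red-free DMEM containing 10% FBS.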
DT40 TDP1 no CPT = qHTS for Inhibitors of human tyrosyl-DNA phosphodiesterase 1 (TDP1): qHTS in cells in absence of CPT. DT40 Tdp1-/- hTDP1 cells, no CPT, ATP luminescence, 48 h. Potency, µM (top dose mostly 46.2 µM), most hits filed as inhibitors. 420,000 compounds, 15% hits. AID 686978, 2013; also: nearly all actives have a fitted effect of over 55% in size
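Chicken DT40 Tdp1-/- cells stably complemented with human TDP1 were seeded at 400 cells/well with DMSO in place of 20 nM camptothecin. After compound pinning, cells grew at least 48 hr at 37 °C; viability read by CellTiter-Glo luminescence.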
Of the large screens only hits and unclear results are named; the others gave an inactive call; ! = not active in a repeat. Sampled rows, rich in hits. Any-hit rate of the full collection: about 19%. Calls follow the shape of the dose curve; as a rule, active = well fitted curve in the direction sought with a large enough effect; inconclusive = small, poorly fitted or top-dose-only effect, or another doubt; inactive = no such curve, though single readings can be large; an effect the other way counts as inactive or inconclusive.

O=c1c2ccccc2nc(-c2ccc(-c3ccccc3)cc2)n1-c1ccncc1	DT40 TDP1 CPT inconclusive, DT40 TDP1 no CPT 21µM
CCCc1cc(=O)oc2cc(OCC(=O)N3CCC(C(=O)O)(c4ccccc4)CC3)ccc12	none
O=C(Nc1ccc(Cl)cc1C(=O)c1ccccc1)c1ccco1	none
COc1ccc(N2C(=O)CS(=O)C(c3ccccc3)C2=O)cc1 (stereo unspecified)	DT40 TDP1 CPT inconclusive, KB-V1 cytotox inconclusive, DT40 TDP1 no CPT 20.6µM
Cc1nc2ccccc2c(=O)n1-c1cccnc1	none
COc1cc(NS(=O)(=O)c2ccc3c(c2)oc(=O)n3C)cc(OC)c1OC	DT40 TDP1 CPT 13µM, HT1080NT lethal inconclusive, HT1080 IDH1KD tx inconclusive, KB-V1 cytotox inconclusive, KB-3-1 tox 7.31µM, DT40 TDP1 no CPT 9.2µM
C[C@]12CCC3C(CC[C@H]4C[C@@H](O)CC[C@]34C)[C@H]1CC[C@H]2O (stereo partly specified)	KB-V1 cytotox inconclusive, DT40 TDP1 no CPT inconclusive
CC(=O)NC1CCSC1=O (stereo unspecified)	none (no result: HT1080NT lethal, HT1080 IDH1KD tx, KB-V1 cytotox, KB-3-1 tox)
C[C@@H]1CCCCO[C@@H](CN(C)S(=O)(=O)c2ccc(F)cc2)[C@@H](C)CN([C@H](C)CO)C(=O)c2cc(N(C)C)ccc2O1	DT40 TDP1 CPT inconclusive, DT40 TDP1 no CPT 20.6µM
O=C(Nc1ccc(Br)cc1)c1ccc(Cl)c(S(=O)(=O)N2CCCCCC2)c1	DT40 TDP1 CPT inconclusive, KB-V1 cytotox inconclusive, KB-3-1 tox inconclusive, DT40 TDP1 no CPT 16.4µM (no result: HT1080NT lethal, HT1080 IDH1KD tx)
COc1ccc(-n2c(-c3ccccc3[N+](=O)[O-])nc3ccccc3c2=O)cc1	DT40 TDP1 CPT 23µM, DT40 TDP1 no CPT 15µM
C[C@@H]1CN([C@H](C)CO)C(=O)c2cc(/C=C/c3ccccc3)cnc2O[C@H]1CN(C)C(=O)NC1CCCCC1	DT40 TDP1 CPT inconclusive, KB-V1 cytotox inconclusive, DT40 TDP1 no CPT inconclusive
Nc1cc(Cl)c2nonc2c1[N+](=O)[O-]	DT40 TDP1 CPT 0.731µM, HT1080NT lethal 7.31µM, HT1080 IDH1KD tx 11.6µM, KB-V1 cytotox inconclusive, KB-3-1 tox 16.4µM, DT40 TDP1 no CPT 0.651µM
O=C(NN=Cc1ccc(N(CCCl)CCCl)cc1)c1cc(=O)[nH]c(=O)[nH]1	DT40 TDP1 CPT inconclusive, DT40 TDP1 no CPT inconclusive
CC(=O)OC1(C)CC(C)C(=O)C(C(O)CC2CC(=O)NC(=O)C2)C1 (stereo unspecified)	DT40 TDP1 CPT 0.184µM, HT1080NT lethal 1.64µM, HT1080 IDH1KD tx 0.13µM, KB-V1 cytotox inconclusive, KB-3-1 tox inconclusive, DT40 TDP1 no CPT 0.206µM
O=C(Nc1cccc(Br)c1)Oc1cccc2cccnc12	DT40 TDP1 CPT 5.17µM, HT1080NT lethal 16.4µM, HT1080 IDH1KD tx inconclusive, KB-V1 cytotox inconclusive, KB-3-1 tox inconclusive, DT40 TDP1 no CPT 3.26µM
O=C(CC1CCCCC1)N1CCC(c2nc(-c3ccc(S(=O)(=O)N4CCCC4)cc3)no2)CC1	DT40 TDP1 CPT 20.6µM, KB-V1 cytotox 14.6µM, DT40 TDP1 no CPT 8.2µM
Cc1ccc(C(=O)Nc2ccc(Cl)cc2C(=O)c2ccccc2)cc1	KB-V1 cytotox 20.6µM
Cc1cc(C)c(Cn2c(C(=O)O)c(C=O)c3ccccc32)c(C)c1	KB-V1 cytotox inconclusive
CC(C)(C)OC(=O)NCc1ccc(CNC(=O)c2nc[nH]c2C(=O)NCc2ccc(CNC(=O)OC(C)(C)C)cc2)cc1	DT40 TDP1 CPT 14.6µM, DT40 TDP1 no CPT 20.6µM
CSc1nc2ccccc2c(=O)n1-c1cccnc1	none
Cc1ccc(O)c([C@H](CCN(C(C)C)C(C)C)c2ccccc2)c1	DT40 TDP1 CPT 21µM!, HT1080NT lethal inconclusive, HT1080 IDH1KD tx inconclusive, KB-V1 cytotox inconclusive, DT40 TDP1 no CPT inconclusive
COc1ccc(-n2c(C)nc3ccccc3c2=O)c([N+](=O)[O-])c1	DT40 TDP1 no CPT inconclusive
O=C(c1ccccc1)N1CCN(c2ccccc2)CC1	DT40 TDP1 no CPT 23.1µM
Cc1ccc(C(=O)Nc2ccncc2)cc1S(=O)(=O)N1CCCCC1	DT40 TDP1 CPT 23.1µM, KB-V1 cytotox 14.6µM, KB-3-1 tox inconclusive, DT40 TDP1 no CPT 18.4µM
O=C(COc1ccccc1/C=C1/NC(=O)NC1=O)Nc1ccccc1	DT40 TDP1 CPT 20.6µM, DT40 TDP1 no CPT inconclusive
